KCNQ2 pot: potentiators of rat KCNQ2 potassium channel; Potassium voltage-gated channel subfamily KQT member 2 (Rattus norvegicus), O88943; CHO-K1 KCNQ2, FluxOR thallium flux fluorescence; active compounds read high; B-score at 10 µM; hit rate 0.54% among 310,000;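 active = fluorescence ratio B-score at least 3 SD of library B-scores, with initial fluorescence B-score within 3 of them, cut at about 5.3 in these data; same plate scores as AID 2156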;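 note: B-score of peak minus minimum over baseline fluorescence ratio after K+ and Tl+ stimulus; positive B-score means potentiation of KCNQ2 with more thallium influx and brighter signal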
Target sequence (O88943 whole entry, looked up): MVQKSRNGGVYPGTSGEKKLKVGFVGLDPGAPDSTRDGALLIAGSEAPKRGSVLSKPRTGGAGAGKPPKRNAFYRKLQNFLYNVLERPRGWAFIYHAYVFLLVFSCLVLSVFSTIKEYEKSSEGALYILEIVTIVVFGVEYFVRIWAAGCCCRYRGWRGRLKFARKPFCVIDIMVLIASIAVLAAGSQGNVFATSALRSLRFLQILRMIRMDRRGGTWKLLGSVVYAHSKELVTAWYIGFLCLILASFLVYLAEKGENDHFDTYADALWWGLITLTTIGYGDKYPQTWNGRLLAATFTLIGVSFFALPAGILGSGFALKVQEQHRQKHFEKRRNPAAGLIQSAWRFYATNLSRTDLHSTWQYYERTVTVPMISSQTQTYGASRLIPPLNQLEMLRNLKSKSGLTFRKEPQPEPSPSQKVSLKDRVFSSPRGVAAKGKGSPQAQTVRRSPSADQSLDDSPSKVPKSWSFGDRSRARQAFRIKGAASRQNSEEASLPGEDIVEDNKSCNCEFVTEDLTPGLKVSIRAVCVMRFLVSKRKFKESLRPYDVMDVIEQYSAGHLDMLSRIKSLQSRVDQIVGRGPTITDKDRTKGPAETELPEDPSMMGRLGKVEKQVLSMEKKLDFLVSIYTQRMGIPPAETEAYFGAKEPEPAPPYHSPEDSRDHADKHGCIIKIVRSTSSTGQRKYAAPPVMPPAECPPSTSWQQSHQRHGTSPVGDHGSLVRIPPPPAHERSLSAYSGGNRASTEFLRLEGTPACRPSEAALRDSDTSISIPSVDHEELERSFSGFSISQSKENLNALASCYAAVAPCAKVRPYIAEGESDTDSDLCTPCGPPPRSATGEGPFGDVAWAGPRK
KCNQ2 block: rat KCNQ2 potassium channel inhibitors, primary screen, cell-based, CHO-K1, FluxOR thallium flux, B-score | hit rate 1.1% among 310,000 | B-score at 10 µM | Potassium voltage-gated channel subfamily KQT member 2 (Rattus norvegicus), O88943 | 20 min; active compounds read low;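 active = fluorescence ratio B-score at most minus 3 library SDs, with starting brightness B-score within 2 library SDs, cut at about -5.5 in these data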
Numbers stand for hits; – = inactive; · = no result shown. Only some compounds are listed: those with a hit (about 1.6% of all), similar ones and a draw of the others.

SMILES	KCNQ2 pot	KCNQ2 block
COc1cccc(CN=C2Nc3ccccc3CS2)c1	·	–
Cc1c(C(=O)NN2CCCCC2)nn(-c2ccc(Cl)cc2Cl)c1-c1ccc(I)cc1	–	-9.9
Cc1ccc(/C=C2/Sc3ccccc3N(CC(=O)NCCCOC(C)C)C2=O)cc1	·	–
CC(C)Cn1c(N)c(C(=O)COC(=O)[C@H](C)NC(=O)c2ccccc2Cl)c(=O)n(C)c1=O	–	–
CC(C)Sc1cc(Cl)nc(NC(=O)Nc2ccccc2)n1	–	–
C/C(=N\NC(=O)c1ccoc1C)c1cccc2ccccc12	11.7	–
CN(C(=O)COC(=O)C(Cc1ccccc1)NC(=O)c1ccccc1)c1ccccc1 (stereo unspecified)	–	-5.67
CCCCn1c(N)c(N(CC(C)C)C(=O)CCC2CCCCC2)c(=O)[nH]c1=O	–	–
CCOC(=O)c1ccc(CC(=O)c2ccc(O)cc2O)o1	·	–
COc1cccc(C(=O)NNC(=O)C(=O)Nc2ccc(C)c(Cl)c2)c1	–	–
CCN(CC)c1ccc(C(=O)OCC(=O)NCC2CCCO2)cc1 (stereo unspecified)	–	–
Cc1cccc(CN(C(=S)Nc2c(C)cccc2C)c2cccnc2)c1	–	–
Cc1onc(-c2c(Cl)cccc2Cl)c1C(=O)c1ccc(F)cc1	6.8	–
COc1ccccc1C1CCN(c2cc(O)ccc2[N+](=O)[O-])CC1	·	–
CCC(C)(C)n1nnnc1C(c1cc2cccc(C)c2[nH]c1=O)N1CCCC1 (stereo unspecified)	·	–
Cc1cc(C)c(S(=O)(=O)Nc2ncn[nH]2)cc1C	–	–
CCOC(=O)c1ccc(NC(=O)COc2ccc(S(=O)(=O)NC(C)CC)cc2)cc1 (stereo unspecified)	–	–
O=C(Nc1nnc(-c2ccc(F)cc2)o1)c1cc(Cl)sc1Cl	16.1	–
Nc1c(C(=O)NCc2ccc(Cl)cc2)sc2nc3c(c(C(F)(F)F)c12)CCC3	–	-6.07
CCSC1(SCC)N=C(N)C2(C#N)C(c3ccc(F)cc3)C12C#N (stereo unspecified)	–	-5.9
CC(=O)Nc1ccccc1OCC(O)CS(=O)(=O)c1ccc(C(F)(F)F)cn1 (stereo unspecified)	–	–
CCN(CC)C(=O)c1sc(NC(=O)c2ccc(C)c([N+](=O)[O-])c2)c(C#N)c1C	–	–
O=S1(=O)C=C(Oc2ccc3ccccc3c2)c2ccccc21	–	-6.11
Cn1ncc(Cl)c1C(=O)N/N=C/c1ccccn1	·	–
OCCNCc1ccc(-c2ccccc2)cc1	–	–
SMILES	KCNQ2 pot	KCNQ2 block
Cc1ccc(-n2c(=S)[nH]c3sc4c(c3c2=O)CCC4)cc1	–	–
CCOCCCNC(=O)c1cc2c(-c3ccc(Cl)cc3)nn(C)c2s1	–	–
O=C(N1CCOCC1)N1c2ccccc2Sc2ccccc21	·	–
CCOC(=O)Cc1csc(NC(=S)NC(=O)c2ccccc2Br)n1	9.6	–
CCN1CCN(S(=O)(=O)c2cc(OCC(=O)NC3CCCCC3)c(C)cc2Cl)CC1	11	–
CCOC(=O)C1CCN(c2c(C(=O)c3ccccc3)cnc3ccc(Cl)cc23)CC1	–	-5.6
COc1cc(C)c(Cl)cc1S(=O)(=O)NCc1ccco1	–	–
Clc1ccc(OCCSc2ncccn2)c2ccccc12	–	-5.7
CC(C)CN(C(=O)C(c1ccccc1)c1ccccc1)c1c(N)n(CC(C)C)c(=O)[nH]c1=O	–	–
O=C(/C=C/c1ccc2c(c1)OCO2)N1CCN(c2n[nH]c(=O)[nH]c2=O)CC1	·	–
C=CCN(CC=C)C(=S)NC(=O)c1ccc([N+](=O)[O-])cc1	7.2	–
Cc1ccc(NC(=O)C(=O)NCCN2CCN(S(=O)(=O)c3ccccc3)CC2)cc1C	·	–
CCOC(=O)c1c(C)c(C(=O)NCCc2ccccc2)c(C)n1C	·	–
COCC(=O)NC1CCCCCC1	·	–
N/C(=N\OC(=O)CC1CCCCC1)c1cccc([N+](=O)[O-])c1	10	–
NNC(=O)c1c[nH]c2ccc(OCc3ccccc3)cc12	–	–
CCCCn1c(SCc2nc3ccccc3s2)nc2ccccc2c1=O	–	-7.85
CCc1nc(SCC(=O)Nc2cc(C)on2)c2c(=O)n(C)c(=O)n(C)c2n1	–	–
COc1cccc(C(=O)NC(=S)N2c3ccccc3CC2C)c1OC (stereo unspecified)	–	–
CN(Cc1ccccc1)C(=O)COc1ccc(Br)cc1Cl	·	–
O=C1c2ccccc2NC(c2ccccc2)N1Cc1ccco1 (stereo unspecified)	·	–
Cc1ccc(S(=O)(=O)c2ccc([N+](=O)[O-])cn2)cc1	–	-5.97
Cc1ccc(-c2cccc(C(=O)NCCc3ccccc3)n2)c2ccccc12	–	-6.3
C=CCn1c(COc2ccccc2)nnc1SC(C)C(=O)N/N=C/c1cc(Cl)ccc1O (stereo unspecified)	–	-7.58
O=C(NCCc1ccc(Cl)cc1Cl)c1cncc(Br)c1	·	–
Cc1cc2c(cc1S(=O)(=O)NCCc1ccccc1)NC(=O)CO2	–	–
